For 59 molecules, inhibition results are on record in PubChem BioAssay AID1671202 (University of Kansas High Throughput Screening Laboratory, 2021).

Molecules are shown by their SMILES. Values joined by “and” are separate entries in the source; they are usually repeats but may differ in a detail not shown here. Identical values can stand only once. About 6,900 (3.6%) of roughly 190,000 compounds were called active. The sample holds actives, similar compounds and a random draw of the others, so the mix is not that of the screen. Rule as the data show it: active = inhibition above about 50%; inactive = the rest. The source holds several records for some structures; these can differ, active in one and inactive in another.

Huntingtin (Homo sapiens), sequence (P42858 whole entry, looked up, stated change not applied): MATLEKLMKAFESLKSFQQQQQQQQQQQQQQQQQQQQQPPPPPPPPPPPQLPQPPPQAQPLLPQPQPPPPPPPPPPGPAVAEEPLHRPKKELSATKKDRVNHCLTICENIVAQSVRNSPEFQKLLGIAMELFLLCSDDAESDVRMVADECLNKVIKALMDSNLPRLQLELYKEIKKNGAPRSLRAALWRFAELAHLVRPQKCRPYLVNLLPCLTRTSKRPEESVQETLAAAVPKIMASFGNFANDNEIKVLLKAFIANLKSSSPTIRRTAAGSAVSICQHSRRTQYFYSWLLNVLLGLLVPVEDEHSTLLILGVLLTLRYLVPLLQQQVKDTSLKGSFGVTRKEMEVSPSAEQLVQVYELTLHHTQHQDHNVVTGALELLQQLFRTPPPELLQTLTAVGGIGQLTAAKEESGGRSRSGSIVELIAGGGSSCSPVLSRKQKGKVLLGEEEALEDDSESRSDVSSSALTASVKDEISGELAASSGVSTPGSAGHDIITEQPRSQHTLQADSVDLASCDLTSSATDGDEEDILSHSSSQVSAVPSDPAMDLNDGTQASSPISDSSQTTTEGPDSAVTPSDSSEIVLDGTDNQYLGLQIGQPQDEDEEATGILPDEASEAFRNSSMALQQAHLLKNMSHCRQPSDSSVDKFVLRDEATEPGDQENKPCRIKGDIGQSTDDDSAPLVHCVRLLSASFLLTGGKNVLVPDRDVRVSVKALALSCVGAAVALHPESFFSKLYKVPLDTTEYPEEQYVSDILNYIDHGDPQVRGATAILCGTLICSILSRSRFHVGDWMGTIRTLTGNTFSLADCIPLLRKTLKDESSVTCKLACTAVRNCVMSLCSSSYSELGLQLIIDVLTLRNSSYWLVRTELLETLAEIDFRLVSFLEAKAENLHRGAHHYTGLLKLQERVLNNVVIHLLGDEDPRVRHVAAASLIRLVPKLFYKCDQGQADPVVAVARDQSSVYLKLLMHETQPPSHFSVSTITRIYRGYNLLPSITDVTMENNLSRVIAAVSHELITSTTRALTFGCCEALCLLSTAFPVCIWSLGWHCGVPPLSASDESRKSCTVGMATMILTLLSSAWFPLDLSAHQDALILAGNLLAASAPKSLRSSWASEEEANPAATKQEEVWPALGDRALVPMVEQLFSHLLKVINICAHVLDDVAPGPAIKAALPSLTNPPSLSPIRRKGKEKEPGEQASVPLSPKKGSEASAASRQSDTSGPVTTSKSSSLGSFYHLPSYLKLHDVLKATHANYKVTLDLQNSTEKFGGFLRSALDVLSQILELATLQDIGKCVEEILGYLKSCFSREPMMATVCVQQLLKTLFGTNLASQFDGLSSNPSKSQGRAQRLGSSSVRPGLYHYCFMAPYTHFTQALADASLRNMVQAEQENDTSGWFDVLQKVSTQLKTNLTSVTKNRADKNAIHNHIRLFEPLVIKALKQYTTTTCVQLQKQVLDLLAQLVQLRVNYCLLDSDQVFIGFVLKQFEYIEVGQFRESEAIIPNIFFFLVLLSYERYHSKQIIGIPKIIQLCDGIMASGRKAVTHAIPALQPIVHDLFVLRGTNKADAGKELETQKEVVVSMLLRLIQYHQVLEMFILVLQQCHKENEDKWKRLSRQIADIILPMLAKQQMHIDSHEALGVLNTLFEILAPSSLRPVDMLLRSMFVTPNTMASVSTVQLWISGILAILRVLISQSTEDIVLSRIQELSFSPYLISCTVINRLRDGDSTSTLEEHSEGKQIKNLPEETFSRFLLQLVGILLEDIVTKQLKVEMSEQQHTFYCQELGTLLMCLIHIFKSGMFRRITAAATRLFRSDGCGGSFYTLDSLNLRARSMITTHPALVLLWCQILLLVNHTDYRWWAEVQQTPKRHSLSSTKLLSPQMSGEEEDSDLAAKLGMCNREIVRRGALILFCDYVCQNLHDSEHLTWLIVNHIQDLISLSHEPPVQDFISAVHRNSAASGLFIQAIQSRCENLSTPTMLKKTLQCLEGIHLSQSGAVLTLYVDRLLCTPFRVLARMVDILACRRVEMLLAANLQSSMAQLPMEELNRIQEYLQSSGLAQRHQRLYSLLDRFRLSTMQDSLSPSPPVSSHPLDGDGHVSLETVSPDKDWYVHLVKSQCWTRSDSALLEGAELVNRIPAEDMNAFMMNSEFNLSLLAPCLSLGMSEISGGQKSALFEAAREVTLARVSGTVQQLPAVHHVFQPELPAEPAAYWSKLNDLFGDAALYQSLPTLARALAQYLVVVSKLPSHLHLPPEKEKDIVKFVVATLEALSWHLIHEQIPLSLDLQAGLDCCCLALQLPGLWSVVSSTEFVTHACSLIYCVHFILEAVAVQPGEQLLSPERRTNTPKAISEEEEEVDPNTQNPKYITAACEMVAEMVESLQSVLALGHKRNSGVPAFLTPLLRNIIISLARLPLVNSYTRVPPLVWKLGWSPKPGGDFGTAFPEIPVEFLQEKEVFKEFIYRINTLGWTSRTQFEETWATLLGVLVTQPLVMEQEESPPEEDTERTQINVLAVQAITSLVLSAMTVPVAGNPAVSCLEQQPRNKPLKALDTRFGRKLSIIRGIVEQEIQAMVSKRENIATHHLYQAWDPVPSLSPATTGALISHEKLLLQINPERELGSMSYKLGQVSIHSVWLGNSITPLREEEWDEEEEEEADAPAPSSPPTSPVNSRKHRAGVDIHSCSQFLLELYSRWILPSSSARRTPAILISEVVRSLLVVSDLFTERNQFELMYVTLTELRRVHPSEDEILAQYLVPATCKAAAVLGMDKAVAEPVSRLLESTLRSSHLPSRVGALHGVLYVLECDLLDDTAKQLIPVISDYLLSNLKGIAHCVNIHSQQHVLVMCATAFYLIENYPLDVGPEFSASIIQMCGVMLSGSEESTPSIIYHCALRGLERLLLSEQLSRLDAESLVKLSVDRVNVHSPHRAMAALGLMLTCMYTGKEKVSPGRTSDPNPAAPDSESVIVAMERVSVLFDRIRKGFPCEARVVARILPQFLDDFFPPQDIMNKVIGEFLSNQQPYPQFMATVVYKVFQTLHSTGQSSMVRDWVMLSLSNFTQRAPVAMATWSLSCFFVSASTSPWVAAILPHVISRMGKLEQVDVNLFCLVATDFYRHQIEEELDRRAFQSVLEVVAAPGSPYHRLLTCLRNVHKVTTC

This assay has as its target Huntingtin (Homo sapiens) (UniProt P42858). The assay is described as follows: mutant huntingtin-calmodulin interaction inhibitors – biochemical, AlphaScreen, primary screen (AID 1671202).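 As to inhibition: 0% = both proteins with DMSO and 100% = one protein alone.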 As to conditions: AlphaScreen His-mHTT/GST-CaM binding, luminescence; at 15 µM, stronger effect = higher value. On the technique in general: Alpha assays give light when donor and acceptor beads are brought close together.
In the case of `Cn1nc(-c2nc(Cc3ccccc3)no2)c2c1CCN(C(=O)c1ccccc1Cl)C2`, the inhibition – broadly, the drop in the measured response relative to a control, in per cent – is 6.74% (inactive). For the molecule `O=C(COc1ccc(Cl)cc1Cl)NCCSc1c[nH]c2ccccc12`, the inhibition was 61% (active). For `CCOc1cccc2cc(C(=O)Nc3ccc(Cl)cc3Cl)c(=O)oc12` the value was 1% (inactive); for `CCOc1ccc(C2CC(c3ccc(Cl)cc3)Nc3nnnn32)cc1OC` (centres undefined), 38% (inactive); for `O=C1CCC[C@@H]2C[C@@]3(C[C@@H]4CCN1[C@H]24)Nc1ccccc1NC3=NCc1ccccc1`, 11.5% (inactive). For `Cc1ccc(F)cc1NC(=O)Cn1c(=O)nc(N2CCCCC2)c2ccccc21` the value was 12.4% (inactive). For `CC(C)c1ccc(N2CC(C(=O)N(C)Cc3ccccc3)CC2=O)cc1` (centres undefined) the value was 56.5% (active).

`Cc1ccc(S(=O)(=O)CCC(=O)Nc2c(F)cccc2F)cc1`: the inhibition is 0% (inactive). As for `O=S(=O)(NCCc1ccc(F)cc1)c1ccc(F)cc1`, the figure is -3.6% (inactive). For the molecule `CC(=O)N1CCc2c(sc(NC(=O)c3cc(C)oc3C)c2C(N)=O)C1`, the inhibition was -3.5% (inactive). As for `O=C(c1cnc(-c2ccccc2)nc1N1CCSCC1)N1CCCCC1`, the figure is 18.3% (inactive); as for `CN(Cc1cn(Cc2ccc(C(F)(F)F)cc2)nn1)C1CN(Cc2cn(Cc3ccc(C(F)(F)F)cc3)nn2)S(=O)(=O)C1` (centres undefined), 10.9% (inactive). As for `CN1CCC(=O)N([C@H](CO)Cc2ccccc2)CC1`, the figure is -6.6% (inactive).

For `Cc1ccc2oc(C3Nc4ccccc4NC4=C3C(=O)CC(c3cccs3)C4)cc(=O)c2c1` (centres undefined), the inhibition was 4.8% (inactive) and 92% (active). For `CC(C)(C)NC(NC(=O)c1ccc(Br)cc1)C(Cl)(Cl)Cl` (centres undefined) the value was -11% (inactive); for `Cc1n[nH]c(=O)nc1N/N=C/c1cccs1`, “active”.

For `CCOC(=O)N1CCN(C(=O)C2CC(c3ccc(F)cc3)=NO2)CC1` (centres undefined), the inhibition was 100% (active). For `CN(C)C(=O)c1cc2c(s1)CCC(C(=O)NCc1ccccc1Cl)C2` (centres undefined) the value was 3.06% (inactive); for `Cc1csc(-c2ccc(CNC(=O)c3ccnn3C)cc2)n1`, -3.6% (inactive). For `CNC(=O)c1c(NC(=O)c2ccc(Br)s2)sc(C)c1C` the value was -10.4% (inactive); for `Cc1cc(C)c(NC(=O)CNC(C)(C)C)c(C)c1`, -2.1% (inactive). For `CC(C)CC1C(=O)N(Cc2cn(Cc3ccco3)nn2)CCS(=O)(=O)N1Cc1ccc(-c2ccc(Cl)c(Cl)c2)cc1` (centres undefined) the value was 97.6% (active). Consider `COC(=O)c1ccc(Oc2coc3c4c(ccc3c2=O)OCN(c2ccc(OC)cc2OC)C4)cc1`, for which the inhibition was 54.7% (active). As for `Cc1cc(C(=O)N2CCC(CCOc3ccc(F)cc3)CC2)no1`, the figure is -3.47% (inactive); as for `O=C(Nc1ccccc1[N+](=O)[O-])c1c(F)cccc1F`, 2.8% (inactive); as for `O=C(CC(C(=O)O)N1CCNCC1)Nc1ccc(OC(F)F)cc1` (centres undefined), -16.1% (inactive). For `COc1ccccc1N1CCN(C(=O)C(c2ccccc2)c2ccccc2)CC1` the value was 38.2% (inactive); for `Cc1ccc(F)cc1NC(=O)CSc1nnc(-c2ccco2)c(-c2ccco2)n1`, 86% (active); for `O[C@@H]1C[C@H](c2ccccc2)N(Cc2cccs2)C[C@H]1n1cc(C2CC2)nn1`, 19.2% (inactive). Regarding `CCN(Cc1ccccc1)C(=O)c1ccccc1Cl`, the inhibition is -7.8% (inactive). For `COc1ccc(-c2cc3nc4c(c(=O)n3[nH]2)CN(C(=O)CSc2ccccc2)CC4)cc1`, the inhibition is 9.49% (inactive). As for `O=C(CCc1ccccc1)NCc1cccnc1-c1ccccc1`, the inhibition was -6.5% (inactive). As for `O=c1[nH]c2c(c(=O)[nH]1)C(c1cc([N+](=O)[O-])ccc1N1CCOCC1)O2` (centres undefined), the figure is 3% (inactive); as for `Cc1cc(O)c(CN2CCCCC2)c2c1C(=O)C(=Cc1ccncc1)O2`, 10% (inactive); as for `O=C(Nc1ccc(C(F)(F)F)cc1)N1CCc2[nH]cnc2C1c1ccncc1` (centres undefined), 11.1% (inactive).

For `COc1ncccc1CNC(=O)c1cccs1`, the inhibition was -2.2% (inactive). As for `CCOc1ccccc1NC(=O)c1nn(-c2ccccc2OC)c(=O)c2ccccc12`, the figure is -4% (inactive); as for `O=C(Nc1cccc(Cl)c1)C1CCN(c2nccn3nc(-c4ccccc4)cc23)CC1`, 4.34% (inactive). As for `CCOCCCNC(=O)N1CCC2(CC1)Nc1cc(F)ccc1-n1cccc12`, the figure is 64.6% (active); as for `COc1cccc(OC)c1OCCOc1cccc(Cl)c1Cl`, -101% (inactive). As for `CCn1nccc1C(=O)N1CC2CC(NC(=O)c3cccs3)C1C2` (centres undefined), the figure is 1.26% (inactive); as for `Cc1ccc(C)c(CNC(=O)c2cc3n(n2)CCCN(Cc2ccc(F)cc2)C3=O)c1`, 50.5% (active); as for `COc1ccc(OC)c(-c2cc(C(=O)Nc3nc4c(s3)CCCC4)n(C)n2)c1`, 16.3% (inactive). Consider `CCOC(=O)c1sc(NC(=O)CN2C(=O)c3ccccc3C2=O)c(SC#N)c1C`, for which the inhibition was 0.3% (inactive).

With `COc1cccc(NC(=O)c2cc3cc4cc(OC)ccc4nc3s2)c1`, the inhibition is 7% (inactive). For `COc1ccc(N2C(=O)CSC2c2c(F)cccc2Cl)c(OC)c1` (centres undefined) the value was 1% (inactive); for `CC1CCN(CC(O)COC2CC3CCC2(C)C3(C)C)CC1` (centres undefined), -1.1% (inactive); for `CC(=O)c1ccc(NC(=O)c2ccc(CN(c3ccc(C)c(C)c3)S(C)(=O)=O)cc2)cc1`, 3.8% (inactive). In the case of `Cc1cc(C(=O)N2CC(C(=O)Nc3cccc(NS(C)(=O)=O)c3)C2)no1`, the inhibition is -19.8% (inactive). For `CC(C)NC(=O)c1ccccc1NC(=O)c1ccc([N+](=O)[O-])cc1` the value was -2.9% (inactive); for `COc1ccc(C2SCCN2C(=O)c2cc3ccccc3oc2=O)cc1` (centres undefined), 0% (inactive).

With `O=C(CC(c1ccccc1)c1ccccc1)N1CCN(c2ccccc2F)CC1`, the inhibition is -3.5% (inactive).

As for `COc1ccc(-c2nc(-c3cccc(-c4ccnn4C)c3)no2)cc1F`, the inhibition was -14.7% (inactive). On to `O=C(NCc1cccs1)C1CCc2sc(C(=O)N3CCCCC3)cc2C1` (centres undefined), for which the inhibition is 3.05% (inactive). As to `COc1cc(NC(=O)C2CN(C(=O)c3ccncc3)CC23CCCCC3)cc(OC)c1` (centres undefined), the inhibition was 87.6% (active). For `CCCNC(=O)C1CCN(c2nc3ccsc3c(=O)n2Cc2ccccc2)CC1` the value was -1.4% (inactive); for `COc1ccc(Cl)cc1NC(=O)C1CC(=O)N(c2ccc3c(c2)CCN3C(C)=O)C1` (centres undefined), 2.25% (inactive). For `COc1cc(CN2CCc3nc(N4CCCC4)ncc3C2)cc(OC)c1OC` the value was 11.5% (inactive). As for `Cc1ccc(C(=O)N2CCC(n3cnnc3-c3ccccc3)C2)cn1` (centres undefined), the figure is -1.7% (inactive).
